Shown are actives, neighbours in structure and some others; about 4.1% of the full set was active somewhere.
Vc quorum ag = induces V. cholerae light production without autoinducers | V. cholerae BH1578 lux reporter, luminescence, 6 h | activation, % at 18.7 µM | 350,000 tested, 0.16% active; in the data active = activation mostly above about 9.7%, no sharp cut-off
GDH-TPI counter-1 = inhibits GDH-TPI coupling enzymes, artifact for Mtb FBA screen. GDH-TPI coupled enzyme counterscreen, NADH absorbance. inhibition, % at 4.8 µM. 360,000 tested, 1.2% active. AID 588335; in the data active = inhibition above about 30%;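 note: 0% = DMSO wells and 100% = wells lacking the enzyme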
Mtb UGM inh = Mtb UDP-galactopyranose mutase inhibition. P9WIQ1. purified UGM, fluorescence polarization probe displacement. inhibition, % at 10 µM. 320,000 tested, 0.06% active. AID 504406; in the data active = inhibition above about 10%, passing the limit was not always enough
RecA splice inh = Mtb RecA intein splicing inhibition | P9WHJ3 | cell-free RecA intein splicing, fluorescence | inhibition, % (no concentration beside the values) | 290,000 tested, 0.75% active | AID 2221; in the data active = inhibition above about 30%;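 note: 0% = vehicle wells and 100% = reference inhibitor control wells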
Target sequence (P9WHJ3 whole entry, looked up, canonical isoform): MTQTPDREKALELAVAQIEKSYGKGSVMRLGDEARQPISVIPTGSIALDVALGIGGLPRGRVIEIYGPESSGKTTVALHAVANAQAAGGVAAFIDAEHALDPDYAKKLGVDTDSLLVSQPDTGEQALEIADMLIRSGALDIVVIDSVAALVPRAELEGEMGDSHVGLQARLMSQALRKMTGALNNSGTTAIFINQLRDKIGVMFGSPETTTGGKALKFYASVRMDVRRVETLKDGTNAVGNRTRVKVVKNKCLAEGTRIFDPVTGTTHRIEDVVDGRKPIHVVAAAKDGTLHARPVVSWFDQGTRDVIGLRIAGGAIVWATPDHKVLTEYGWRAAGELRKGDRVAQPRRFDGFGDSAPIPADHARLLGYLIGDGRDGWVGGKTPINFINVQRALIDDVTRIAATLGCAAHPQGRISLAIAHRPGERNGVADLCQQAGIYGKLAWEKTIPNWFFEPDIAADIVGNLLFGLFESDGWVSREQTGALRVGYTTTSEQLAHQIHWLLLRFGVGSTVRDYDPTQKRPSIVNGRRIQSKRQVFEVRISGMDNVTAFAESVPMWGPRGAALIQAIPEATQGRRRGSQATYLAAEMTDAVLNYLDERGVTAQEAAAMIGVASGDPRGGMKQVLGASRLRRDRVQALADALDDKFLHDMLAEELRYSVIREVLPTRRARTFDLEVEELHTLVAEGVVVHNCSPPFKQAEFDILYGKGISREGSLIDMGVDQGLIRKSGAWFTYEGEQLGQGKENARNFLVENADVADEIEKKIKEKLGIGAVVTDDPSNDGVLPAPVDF
Rv3671c protease = inhibits the M. tuberculosis serine protease Rv3671c. P9WHR9. inhibition, % at 5.96 µM. 320,000 tested, 0.048% active; in the data active = inhibition above about 38%;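 note: extracellular domain of Rv3671c used as enzyme; 0% = enzyme with DMSO and 100% = no enzyme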
FBA Mtb inh = inhibits M. tuberculosis FBA enzyme | inhibition, % at 1 µM | AID 588726 | purified M. tuberculosis FBA, fluorescence read-out | 360,000 tested, 2.3% active;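 note: 0% = vehicle and 100% = reference inhibitor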
Mtb FBA inh conf = Mtb FBA inhibition, confirmed; inhibition, % at 1 µM; 5,600 tested, 78% active; shares compounds with FBA Mtb inh; purified M. tuberculosis FBA, fluorescence read-out;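 note: 0% = vehicle wells and 100% = reference inhibitor wells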
GDH-TPI counter-2 = GDH-TPI inhibition counter-screen for FBA inhibitors | shares compounds with FBA Mtb inh | GDH-TPI coupled enzyme counterscreen, fluorescence | inhibition, % at 1 µM | AID 652141 | 5,600 tested, 81% active; in the data active = inhibition above about 10%
* = called active by the depositor; i = inactive; x = not tested or not shown; + = active, no number. Cut-off read from the data, not from the text of the source, unless noted: active = inhibition above about 27%; inactive = the rest.

SMILES	Vc quorum ag	GDH-TPI counter-1	Mtb UGM inh	RecA splice inh	Rv3671c protease	FBA Mtb inh	Mtb FBA inh conf	GDH-TPI counter-2
CC(=O)Nc1ccc(S(=O)(=O)NCCc2cn3nc(C)c(C)nc3n2)cc1	0	5	-1	-103	4	43*	59*	49*
CC(=O)Nc1ccc2nc(-c3ccncc3)[nH]c2c1	-5	12	-1	0	4	32*	+	+
Cc1ccc(C2Nc3ccccc3C(=O)N2CCCN2CCOCC2)cc1 (stereo unspecified)	i	5	3	-2	2	59*	102*	108*
Cc1ccc2[nH]c(=O)c3cc(C(=O)NC(C)C)sc3c2c1	i	19	-2	-3	-20	74*	85*	68*
Cn1ncn2c(=O)c3c(nc12)-c1ccccc1CC31CCCC1	-2	7	-3	0	-3	44*	+	+
COc1ccccc1Oc1nc(-c2ccccc2)cc(C)c1S(C)(=O)=O	-2	21	x	1	-3	64*	37*	43*
Cn1c(SSc2ccc(-c3cccnc3)n2C)ccc1-c1cccnc1	i	10	x	x	x	-2	x	x
Cc1c(OCC(=O)NCCCN2CCOCC2)ccc2c1oc(=O)c1ccccc12	0	7	1	0	0	47*	98*	68*
O=C(COc1ccc2c3c(c(=O)oc2c1)CCC3)N1CCCCC1	0	4	0	-1	6	26	x	x
Cc1ccc(-c2cc(C)nc3nc(N)nn23)cc1	0	17	2	x	4	83*	61*	51*
Cc1ccc(-c2cc(NC=O)c3ncc(-c4cnn(C)c4)n3c2)cc1	-4	-1	x	x	x	4	x	x
CCN(CC)CCN(Cc1cc2cc3c(cc2[nH]c1=O)OCO3)C(=S)NCCOC	2	26	2	0	0	34*	32*	32*
COc1ccc2c(-c3ccccc3)cc(SC(C)C(N)=O)nc2c1 (stereo unspecified)	0	-5	0	5	0	-2	x	x
COc1ccc(C(=O)N2CCN(c3ccccc3)CC2)cc1S(=O)(=O)NC1CC1	6	-3	x	x	x	-1	x	x
CCN(C(=O)COC(=O)c1oc2ccc(OC)cc2c1C)C1CCCCC1	-3	-2	2	0	3	30*	103*	78*
CCOc1ccccc1/C=C/c1nc2ccccc2[nH]c1=O	i	28	-5	-58	x	43*	0	0
Cc1ccc(C(=O)N2CCN(c3ccc(C(F)(F)F)cn3)CC2)cc1	0	0	0	0	9	4	x	x
CC1CC=CCC1(CO)CO (stereo unspecified)	i	9	x	x	x	4	x	x
Nc1cc(C(=O)O)ccc1Nc1ccccc1	0	8	0	4	-19	91*	126*	113*
COc1ccc(CN2CCNC(=O)C2CC(=O)NCCC2=CCCCC2)c(F)c1 (stereo unspecified)	i	-2	2	3	8	3	x	x
NC(=O)COc1c(-c2ccco2)oc2ccccc2c1=O	0	26	0	-1	2	21	x	x
COc1ccc(S(=O)(=O)Nc2nc3c(s2)CCCC3)cc1	1	2	0	0	3	56*	86*	68*
O=C(O[C@@H]1Cc2c(O)cc(O)cc2O[C@@H]1c1cc(O)c(O)c(O)c1)c1cc(O)c(O)c(O)c1	x	x	x	5	x	x	x	x
COc1ccc(-c2ccc3nnc(SCC(=O)N4CCCC4)n3n2)cc1	i	3	1	1	0	27*	189*	160*
NC(=O)c1cc(Br)cc2c3c([nH]c12)CCCC3	-1	10	3	-1	-5	6	x	x
CCOc1ccccc1-c1cncc(NC)n1	-2	17	x	x	x	74*	66*	47*
COc1ccc(NS(=O)(=O)c2csc(C(=O)N3CCCC3)c2)c(OC)c1	i	-1	0	-2	-7	1	x	x

Source: PubChem BioAssay (several laboratories)
